{"source": "PubChem BioAssay", "note": "Values joined by “and” are separate entries in the source; they are usually repeats but may differ in a detail not shown here. Equal entries are not always repeated. Values without a mark were called inactive. The rule behind the calls is not given here."}
{"test_system": "Aerobactin synthetase IucA (Klebsiella pneumoniae hvKP1)", "test": "Biochemical IucA enzyme inhibition primary screen of the Spectrum library (AID 1346200);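 note: 100% = wells without compound and 0% = wells lacking enzyme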", "details": "malachite green pyrophosphate, A620, at 8 µM, hits give low values"}
{"smiles": "COc1cc(/C=C/C(=O)O)cc(OC)c1OC", "activity remaining": "111%"}
{"smiles": "CC(=O)N[C@@H]1[C@@H](O)[C@H](O)[C@@H](CO)O[C@H]1O", "activity remaining": "106%"}
{"smiles": "C=C1C(N)CC2CC1C2(C)C", "note": "(centres undefined)", "activity remaining": "96.6%"}
{"smiles": "C=C(C)[C@H]1COc2cc3oc(=O)ccc3cc2O1", "activity remaining": "118%"}
{"smiles": "CC1(C)CC[C@]2(C(=O)O)CC[C@]3(C)C(=CCC4[C@@]5(C)CC[C@H](O)[C@@](C)(CO)C5CC[C@]43C)C2C1", "note": "(some centres undefined)", "activity remaining": "97.3%"}
{"smiles": "COc1cc(O)c(C(=O)/C=C/c2ccc(OC)c(O)c2)c(OC)c1", "activity remaining": "105%"}
{"smiles": "O=C(O)c1cc(=O)c(O)c2c(O)c(O)ccc2c1", "activity remaining": "90.4%"}
{"smiles": "COc1ccc([C@@H]2CC(=O)c3c(O)cc(O[C@@H]4O[C@H](CO[C@H]5O[C@@H](C)[C@H](O)[C@@H](O)[C@H]5O)[C@@H](O)[C@H](O)[C@H]4O)cc3O2)cc1O", "activity remaining": "102%"}
{"smiles": "Nc1ccc(S(=O)(=O)Nc2ncccn2)cc1", "activity remaining": "120%"}
{"smiles": "COCCc1ccc(OCC(O)CNC(C)C)cc1", "note": "(centres undefined)", "activity remaining": "113%"}
{"smiles": "COc1ccc(-c2cc(=O)c3c(O)cc(O[C@H]4O[C@H](CO[C@@H]5O[C@@H](C)[C@H](O)[C@@H](O)[C@H]5O)[C@@H](O)[C@H](O)[C@H]4O)cc3o2)cc1", "activity remaining": "101%"}
{"smiles": "C[C@@H]1CC2C3CCC4=CC(=O)C=C[C@]4(C)[C@@]3(F)[C@@H](O)C[C@]2(C)[C@@]1(O)C(=O)CO", "note": "(some centres undefined)", "activity remaining": "119%"}
{"smiles": "CC1(C)S[C@@H]2[C@H](NC(=O)Cc3ccccc3)C(=O)N2[C@H]1C(=O)O", "activity remaining": "111%"}
{"smiles": "COc1ccc2c(c1)OC/C(=C/c1ccc(OC)c(OC)c1)C2=O", "activity remaining": "123%"}
{"smiles": "N[C@@H](C(=O)O)[C@@H](O)[C@H](O)[C@H](O)CO", "activity remaining": "120%"}
{"smiles": "CC(=O)O[C@@H]1CC2C(C)(C)C(=O)C=C[C@]2(C)C2CC[C@@]3(C)[C@H](c4ccoc4)OC(=O)[C@H]4O[C@]43[C@@]21C", "note": "(some centres undefined)", "activity remaining": "104%"}
{"smiles": "CCCCCC(C)N", "note": "(centres undefined)", "activity remaining": "111%"}
{"smiles": "Cc1cc(C2CCCCC2)n(O)c(=O)c1", "activity remaining": "95.7%"}
{"smiles": "CC1(C)Oc2ccc3ccc(=O)oc3c2CC1O", "note": "(centres undefined)", "activity remaining": "88.1%"}
{"smiles": "COc1ccc([C@@H](C)C(=O)c2ccc(O)cc2O)cc1", "activity remaining": "118%"}
{"smiles": "O=C(O)c1nc2cc(Cl)c(Cl)cc2[nH]c1=O", "activity remaining": "92.7%"}
{"smiles": "COC(=O)[C@@H]1OC(=O)[C@H]2O[C@@]23[C@@]1(C)CCC1[C@@]2(C)CCC(=O)C(C)(C)C2C[C@@H](OC(C)=O)[C@]13C", "note": "(some centres undefined)", "activity remaining": "109%"}
{"smiles": "O=C1c2ccccc2C(=O)C1c1ccccc1", "activity remaining": "121%"}
{"smiles": "C[C@H]1[C@H](NC(=O)/C(=N/OC(C)(C)C(=O)O)c2csc(N)n2)C(=O)N1S(=O)(=O)O", "note": "(stereo in doubt)", "activity remaining": "113%"}
{"smiles": "CO[C@H]1C[C@H](O[C@H]2[C@H](C)[C@@H](OC3O[C@H](C)C[C@H](N(C)C)[C@H]3OC(C)=O)[C@@H](C)C[C@]3(CO3)C(=O)[C@H](C)[C@@H](OC(C)=O)[C@@H](C)[C@@H](C)OC(=O)[C@@H]2C)O[C@@H](C)[C@@H]1OC(C)=O", "note": "(some centres undefined)", "activity remaining": "116%"}
{"smiles": "COc1cccc(O)c1O", "activity remaining": "110%"}
{"smiles": "O=c1cc(-c2ccc(O)cc2)oc2cc(O[C@@H]3O[C@H](CO)[C@@H](O)[C@H](O)[C@H]3O)cc(O)c12", "activity remaining": "101%"}
{"smiles": "N[C@H](C(=O)O)[C@@H]1CC(Cl)=NO1", "activity remaining": "112%"}
{"smiles": "COc1cc2c(cc1OC)C1(O)C(=O)c3ccc(O)c(C(=O)O)c3OC1CO2", "note": "(centres undefined)", "activity remaining": "117%"}
{"smiles": "CCN(CC)CCNc1ccc(CO)c2sc3ccccc3c(=O)c12", "activity remaining": "114%"}
{"smiles": "CCC(Cc1c(I)cc(I)c(N)c1I)C(=O)O", "note": "(centres undefined)", "activity remaining": "103%"}
{"smiles": "O=C1[C@H](CCC(O)c2ccc(F)cc2)[C@@H](c2ccc(O)cc2)N1c1ccc(F)cc1", "note": "(some centres undefined)", "activity remaining": "122%"}
{"smiles": "C[C@H]1CC[C@@H](C(C)(C)O)CC2=C1CC[C@@H]2C", "activity remaining": "102%"}
{"smiles": "C1CCN2C[C@@H]3C[C@H](CN4CCCC[C@@H]34)[C@H]2C1", "activity remaining": "106% and 89.3%"}
{"smiles": "O=C1CC(c2ccc(O)c(O)c2)Oc2cc(O)cc(O)c21", "note": "(centres undefined)", "activity remaining": "109%"}
{"smiles": "CC(=O)OCC(=O)[C@@]1(O)CCC2C3CCC4=CC(=O)CC[C@]4(C)C3C(=O)C[C@@]21C", "note": "(some centres undefined)", "activity remaining": "120%"}
{"smiles": "CN[C@@H]1[C@@H](O[C@H]2O[C@H](CO)[C@@H](N)[C@H](O)[C@H]2O)O[C@H]2C[C@@H](N)[C@H](O[C@H]3[C@H](O)[C@@H](O)[C@H](N)C[C@@H]3N)O[C@@H]2[C@@H]1O", "activity remaining": "124%"}
{"smiles": "COc1c(Cl)ccc(Cl)c1C(=O)O", "activity remaining": "108%"}
{"smiles": "COc1ccc(-c2cc(=O)c3c(OC)c(OC)c(OC)c(OC)c3o2)cc1OC", "activity remaining": "122%"}
